Bioassay records (PubChem BioAssay)
CSC inhib: cancer stem cell inhibition; cancer stem cell-like cells viability, luminescence; inhibition, % at 7.5 µM; hit rate 1.1% among 300,000; in the data active = inhibition above about 75%; tested in HMLE shEcad cells
Beta apoptosis: beta cell apoptosis inhibition. protection from apoptosis, % (test concentration not listed). hit rate 0.8% among 300,000. AID 435005. INS-1E cytokine-induced death, ATP luminescence, 48 h; percent of positive-control rescue, neutral wells zero;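 active = Every replicate reaches about 75%, or at least half do and their mean reaches it too, limit read from the data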;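 note: 0% = cytokine-treated negative control wells and 100% = positive control rescue; higher means more ATP so stronger rescue from cytokine killing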
Shn3 inh set2: Schnurri-3 reporter inhibition in Clone20 osteoblasts; Clone20 osteoblast Shn3 3'UTR firefly luciferase, 24 h; AID 588674; hit rate 0.52% among 360,000; inhibition, % at 12.5 µM;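 active = mean inhibition of at least 75% with every replicate also reaching 75%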;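 note: 0% = median of neutral control wells and 100% = pilot-screen positive control compound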
PfHsp90 set2: reduces growth (ATP signal) of yeast expressing P. falciparum Hsp90 | S. cerevisiae expressing PfHsp90, BacTiter-Glo ATP, 48 h; yeast lacking PDR1 and PDR3 efflux regulators | AID 504621 | hit rate 0.32% among 310,000 | inhibition, % at 9.4 µM;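 active = every replicate shows inhibition above about 80%, whatever the replicate mean, limit read from the data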;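 note: 0% = DMSO neutral controls and 100% = 20 µM radicicol positive controls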
Calb FLC: affects C. albicans growth with fluconazole; C. albicans CaCi-2 (fluconazole-resistant clinical isolate) + fluconazole, Alamar Blue growth, 48 h; growth inhibition, % (test concentration not listed); hit rate 0.57% among 300,000;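 active = growth inhibition above about 58% in most replicates, limit read from the data, passing the limit was not always enough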;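 note: all wells also contain fluconazole at 8 µg/ml as a sub-toxic cotreatment; 0% = median of DMSO wells and 100% = median of geldanamycin control wells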
* hit, by the source's call; / = no result shown. Sampled rows, rich in hits. Any-hit rate of the full collection: about 2.2%.

SMILES	CSC inhib	Beta apoptosis	Shn3 inh set2	PfHsp90 set2	Calb FLC
CCC(CO)Oc1cc(NC(=O)c2ccccc2Cl)c2ncn(C(C)C)c2c1 (configuration not stated)	-8.8	3.9	5.2	-35.3	/
Cc1cc(C)c(S(=O)(=O)N2CCC(C(=O)NCc3ccc(Cl)cc3Cl)CC2)c(C)c1	-6.1	-9.4	13.9	127.5*	-0.8
Cc1oc2c(C)c(O)ccc2c(=O)c1-c1cnn(-c2ccccc2)c1	64.0	2.5	-1.3	-7.8	-8.1
CN(C)CC/C=C1\c2ccc(F)cc2Sc2cc(F)c(Cl)cc21	82.7*	/	23.4	/	-17.1
O=C(c1cccc(Br)c1)c1coc2ccc(O)cc12	90.8*	2.7	-113.2	-34.5	/
O=[N+]([O-])c1cccc(C2(O)COc3ccccc3O2)c1 (configuration not stated)	-3.0	-5.6	10.2	-9.7	-15.1
Cc1ccc(C=C2C(Cl)=C(Cl)C(Cl)=C2Cl)cc1	100.5*	4.4	/	/	-5.8
O=C(CCNS(=O)(=O)c1ccc(Br)cc1)NNC(=O)C1COc2ccccc2O1 (configuration not stated)	-2.9	-7.8	-2.2	3.6	/
Cn1c(=O)n(CC#N)c2ccccc21	1.2	-1.1	-7.2	/	102.3*
NC1=NC[C@H](Cc2ccccc2)N1CCCCC1CCCCC1	19.8	112.1*	63.6	1.2	104.9*
COc1ccccc1NS(=O)(=O)c1cc(C(=O)N2CC(C)CC(C)C2)ccc1C (configuration not stated)	-0.6	4.2	22.5	102.1*	-0.7
C#CCOCCOCCOCCNc1nc(N2CCN(C(=O)CCCCCCCCCCNC(=O)[C@H](CO)n3cc(CCCSC)nn3)CC2)nc(N2CCN(C(=O)CCCCCCCCCCNC(=O)[C@H](CCCCN)n3cc(C[C@@H](C)CC)nn3)CC2)n1	126.6*	49.4	/	/	0.5
COc1ccc(OC)c2[nH]c(C(=O)N/N=C/c3ccccc3O)cc12	73.8	96.3*	92.6*	15.7	89.5*
O=C(CN(C(=O)CCC(=O)Nc1nccs1)c1cccc(C(F)(F)F)c1)NCC1CCCO1 (configuration not stated)	/	0.3	-2.7	-21.6	1.8
Cc1ccc(C2(c3noc(CN4CCC(c5ccncc5)CC4)n3)CCCC2)cc1	91.8*	13.7	67.0	10.3	119.3*
Cc1ccc(C(=O)Nc2nc(-c3ccccn3)cs2)s1	43.5	95.0*	47.8	72.7	/
O=C(COc1ccccc1-c1ccccc1)N/N=C/c1cccc2ccccc12	94.6*	-9.2	12.2	-13.8	6.2
C=C1C(=O)[C@]23C[C@H]1CCC2[C@@]1(C)C(C[C@@H]3O)[C@](C)(C(=O)OC)CC[C@@H]1OC(C)=O (some centres not stated)	/	/	98.2*	/	/
c1ccc(CNc2c(-c3cccc(SC4CCCCC4)c3)nc3ccccn23)cc1	102.4*	124.1*	89.9*	-16.1	/
O=C(O)c1cc([N+](=O)[O-])ccc1N1CCC(Cc2ccccc2)CC1	/	-1.1	-9.2	-34.8	44.8
C=CCn1cc(/C=N/Nc2nc3ccccc3[nH]2)c2ccccc21	92.4*	109.0*	28.9	11.8	-38.5
O=C(Nc1ccc(OCc2ccccc2)cc1)c1cccs1	80.3*	5.1	-56.4	0.4	-3.3
Cc1ccc(NC(=O)COC(=O)CCC2CCCC2)cc1S(=O)(=O)N1CCOCC1	-11.2	-7.7	10.4	-28.7	/
O=c1[nH]c(=O)n(Cc2ccccc2)c2c1C(C(F)(F)F)(C(F)(F)F)N=C(c1ccco1)N2	3.8	17.7	5.6	/	67.3
CC(NC(=O)Nc1nnc(C(F)(F)F)s1)(C(F)(F)F)C(F)(F)F	2.1	119.9*	61.5	10.4	70.6
SMILES	CSC inhib	Beta apoptosis	Shn3 inh set2	PfHsp90 set2	Calb FLC
C=CCC[C@H](Cc1ccc(F)cc1)C(=O)OC[C@@H](Cc1c[nH]c2ccccc12)NC(=O)[C@@H](CC=C)CC(=O)N(CCO)Cc1ccccc1	79.2*	9.3	-6.1	13.4	/
O=C(Cc1ccc([N+](=O)[O-])cc1)N/N=C/c1ccc([N+](=O)[O-])o1	-15.9	97.2*	1.1	-3.3	5.8
O=C(C[C@H]1C(=O)N(c2ccc(Br)cc2)C[C@@H]1Cc1ccccc1)Nc1ccccc1	/	/	10.7	/	/
COC(=O)CCN1CCC2CC1c1cc(Cl)ccc12 (configuration not stated)	/	/	-9.0	14.3	/
COc1ccccc1-c1cc(C(F)(F)F)nc(S(=O)(=O)CCCC(=O)Nc2cccnc2Cl)n1	/	/	90.7*	-28.9	/
Cc1ccc(NC(=S)NC(=O)c2cncc(Br)c2)cc1Cl	-9.1	6.2	/	/	-2.4
Cc1ccc(-n2nc3c(c2NC(=O)c2ccco2)CS(=O)C3)cc1 (configuration not stated)	-3.2	-4.2	14.8	-25.5	-3.5
O=Cc1cn(-c2ccccc2)nc1-c1ccccc1	3.7	/	-34.7	-5.0	5.5
Cc1nn(-c2ccccc2)c(Cl)c1C(=O)NC1CCCCC1	-4.4	-1.7	15.3	14.5	7.4
Cc1c(Cl)cccc1NC(=S)NC1CCN(C(C)C)CC1	/	-4.3	-6.9	-12.3	-13.2
COCCN(Cc1ccc(OC)cc1)c1c(C)nc2ccc(C(=O)NCCc3c[nH]c4ccccc34)cn12	/	/	-4.2	/	/
O=[N+]([O-])c1cc(CN2CCN(c3cccc(C(F)(F)F)c3)CC2)c2cccnc2c1O	5.2	70.5	/	99.0*	2.1
Cc1ccc2nc(-c3ccc(NC(=S)NC4CC(C)(C)NC(C)(C)C4)cc3)sc2c1	4.0	-0.3	-71.2	20.7	73.8*
Cc1ccc(-n2nc3c(N4CCC(C(=O)NCCc5ccccc5C)CC4)nnc(C)c3c2C)cc1	83.2*	61.5	18.1	17.3	1.0
CC(=O)Nc1ccc(NC(=O)CCc2nc3sc4c(c3c(=O)[nH]2)CCCC4)cc1	/	0.9	-4.2	/	10.8
Cc1cc(N2CCCCC2)nc(NCc2ccccc2)n1	/	52.1	88.2*	-3.1	-6.5
CC(C)c1ccc(O)c(NC(=S)NC(=O)c2ccc3c(c2)OCO3)c1	22.5	4.6	-78.2	-60.0	-3.8
Cc1cc(/C=c2/sc3nc4ccccc4n3c2=O)c(C)n1-c1ccccn1	25.5	23.2	90.9*	19.3	4.7
N=c1c2c(ncn1Cc1ccco1)Oc1c(ccc3ccccc13)C2c1ccccc1 (configuration not stated)	101.6*	/	9.3	17.9	-5.4
c1ccc(C(c2ccccc2)c2noc(CN3CCN(C4CCCC4)CC3)n2)cc1	34.6	-3.9	5.6	10.4	3.8
Cc1nc2c(OCc3ccccc3)cccn2c1N(C)C(=O)C1CCCCC1	/	/	1.0	/	/
CCN(C[C@H]1N[C@@](CC)(C(=O)OC)[C@H]2C(=O)N(Cc3ccccc3)C(=O)[C@@H]12)S(=O)(=O)c1ccc(OC(F)(F)F)cc1	/	/	0.4	-18.0	/
Cc1ccc(NC(=O)COC(=O)C2=NNC(=O)CC2)c(Br)c1	9.0	-10.1	4.5	1.0	/
COc1cccc(CN(C)C(=O)c2ccc(OCC(=O)Nc3cccc(C(F)(F)F)c3)c(OC)c2)c1	26.0	1.5	86.4*	17.7	0.1
O=C(CN1CCCCC1)Nc1cc(Cl)ccc1Oc1ccccc1	71.8	-4.4	11.8	11.6	-2.8
CC1CN(c2nnc(NC(=O)c3ccccc3)s2)CC(C)O1 (configuration not stated)	-3.0	-3.1	-8.1	22.5	11.6
